Screening data (PubChem BioAssay)
FMDV inh – blocks foot and mouth disease virus; FMDV antiviral cell-based qHTS; Potency, µM (titrated, usually from 57.9 µM), inactives show top-dose activity change, negative = inhibition, hits mostly inhibitors; hit rate 1.2% among 410,000; calls by dose curve; tested in HEK293T cells; further: read-out not given here; potency means the concentration at half of the fitted maximal effect; nearly all actives have a fitted effect of over 45% in size
HCV inhibitor – inhibitors of hepatitis C virus infection | Huh7.5.1 HCVcc-Cre infection, luciferase reporter, 44 h | Potency, µM (doses to about 41.8 µM), for the others: at the highest dose activity change, negative = inhibition, hits mostly inhibitors | hit rate 3.4% among 340,000 | AID 651820; active means well fitted inhibition curve with a large enough effect; inconclusive means small, poorly fitted or top-dose-only effect, or another doubt; inactive means no such curve, though single readings can be large or run the other way; further: potency means the concentration at half of the fitted maximal effect
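Infectious HCV cell culture screen: compound-treated cells (1,000/well, pre-plated 4 h) are infected with HCVcc-Cre at roughly 0.5 moi and grown 44 h. Infection is quantified by luciferase signal after 15 min substrate incubation at room temperature.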
HCMV inh – human cytomegalovirus inhibition. activity change, negative = inhibition, % at 57.5 µM. hit rate 4.5% among 410,000. HFF cells, HCMV-luciferase reporter, 72 h; active compounds read low; in the data active means activity change below about -60%; inconclusive means no clear call, values can overlap the other calls; inactive means above about -39%
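Inhibition of viral replication was scored as loss of reporter luminescence in HFFs infected with HCMV-luciferase (MOI 1 PFU/cell) for 72 h; compounds tested at 2 doses, normalized to buffer and Salinomycin controls.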
VACV Venus inh – inhibitors of vaccinia virus (Venus reporter) | Vaccinia virus Venus reporter expression, fluorescence | Potency, µM (top dose mostly 36.5 µM), for inactives: at the highest dose activity change, negative = inhibition, most hits filed as inhibitors | hit rate 0.46% among 330,000; calls by dose curve; tested in A549 cells; further: potency means the concentration at half of the fitted maximal effect; nearly all actives have a fitted effect of over 30% in size
VACV mCherry inh – inhibitors of vaccinia virus infection (mCherry reporter signal). Potency, µM (highest dose often 36.5 µM), without a hit: at the highest dose activity change, negative = inhibition, most hits filed as inhibitors. hit rate 0.63% among 310,000. Vaccinia virus mCherry reporter infection, fluorescence; calls by dose curve; tested in A549 cells; further: potency means the concentration at half of the fitted maximal effect; nearly all actives have a fitted effect of over 35% in size
* marks the source's active call; other numbers are inactive results; i = inactive; u = inconclusive; x = not tested or not shown; [ ] = remark or other dose. Most compounds without a hit are left out; they make up all but 7.3% or so of the library. On the % scale 0 is the no-effect control and ±100 the full control effect.

SMILES	FMDV inh	HCV inhibitor	HCMV inh	VACV Venus inh	VACV mCherry inh
COc1ccc(C(=O)NCC(c2ccc3c(c2)OCO3)N2CCN(C)CC2)cc1OC (configuration not stated)	-10%	x	30	4%	-3%
COc1ccccc1NC(=O)c1sc2ncn(Cc3ccccc3Cl)c(=O)c2c1C	-10%	x	4	-22%	-8%
COc1ccc(NC(=O)c2ccc(NC(=O)c3ccco3)cc2)c(OC)c1	2%	u	-36	0%	i
Cc1c(-c2nc(-c3ccc(C(C)(C)C)cc3)no2)n(C)oc1=O	63µM*	2%	97	-20%	-3%
NC(=S)N/N=C/c1ccccc1[N+](=O)[O-]	-4%	-10%	-37	2.2µM*	2µM*
C[C@]12CC[C@H](O)C[C@H]1CC[C@@H]1[C@@H]2CC[C@]2(C)[C@@H](C3=CC(=O)OC3)CC[C@]12O	-17%	2µM*	-97*	1.1µM*	u
O=c1c2sc3nc(N4CCOCC4)c4c(c3c2ncn1CCc1ccccc1)CCCC4	-10%	-21%	-33	-7%	-7%
COc1ccc(Cl)cc1NC(=O)CC(C)c1ccccc1 (configuration not stated)	-7%	8.9µM*	-19	-20%	x
Cc1ccc(OCCN2CCN(C(=O)CCC(=O)Nc3nnc(C(C)C)s3)CC2)cc1	u	u	-84*	u	x
CCc1c(C2CC2)ncn1Cc1cccc(-c2ccccc2)c1	u	x	-99*	-22%	-7%
CC(C)CCCCCCNC(=S)Nc1ccc(S(=O)(=O)N2CCOCC2)cc1	-26%	u	-85*	u	u
CCCCCCCCCCCCC/C=C/[C@@H](O)[C@H](CO)NC(C)=O	-5%[6.7 µM]	x	x	-3%[3.33 µM]	-15%[3.33 µM]
Cc1ccc(Cn2c(=N)c(C(=O)NCC3CCCO3)cc3c(=O)n4cccc(C)c4nc32)cc1 (configuration not stated)	7%	11µM*	-107*	-9%	0%
COc1ccc(CC(C)CC(=O)NCCc2ccc(OC)c(OC)c2)cc1 (configuration not stated)	-6%	u	-61*	x	x
CCc1cccc(NC(=O)CN(C)S(=O)(=O)c2ccc3c(c2)CCCN3C(C)=O)c1	-16%	x	-20	-15%	-19%
CC(=O)Nc1ccc(NC(=O)c2c(C)nn(Cc3ccccc3Cl)c2C)cc1	39%	10%	-13	-8%	i
O=C(Cn1ncn2cccc2c1=O)N1CCCCC1	-11%	17%	-18	-12%	x
COc1ccc(S(=O)(=O)/N=C2\C=C(Nc3ccc(O)cc3)C(=O)c3ccccc32)cc1	7.9µM*	5.6µM*	-99*	3.5µM*	5µM*
Cc1cc(F)ccc1NC(=O)CCS(=O)(=O)c1cc2c(cc1C)NC(=O)CO2	-7%	x	-105*	-3%	-3%
Fc1ccc(NC(=S)NNc2ncc(C(F)(F)F)cc2Cl)c(F)c1	-41%	22µM*	-99*	-43%	-47%
COc1cc2c(cc1OC)C1N(CC2)C(=O)CCC12C(=O)CCCC2=O (configuration not stated)	-20%	x	x	x	x
C[C@H]1O[C@@H](O[C@H]2[C@@H](O)C[C@@H](O[C@H]3[C@@H](O)C[C@H](O[C@H]4CC[C@@]5(C)[C@H](CC[C@@H]6[C@@H]5CC[C@]5(C)[C@@H](C7=CC(=O)OC7)CC[C@]65O)C4)O[C@@H]3C)O[C@@H]2C)C[C@H](O)[C@@H]1O	x	x	x	0.025µM*	13µM*
O=C(Cn1c(=O)n(Cc2ccco2)c(=O)c2sc3ccccc3c21)Nc1ccc(F)cc1F	-23%	x	-74*	-8%	-11%
CCO[C@H]1OC(C(=O)O)=C[C@@H](c2ccc3c(c2)OCO3)[C@@H]1CCCO	-6%	2.5µM*	-101*	1%	-12%
Cc1nn2c(=O)cc(COC(=O)c3ccc(NC(=O)CCc4ccccc4)cc3)nc2s1	11µM*	x	56	-6%	-1%
SMILES	FMDV inh	HCV inhibitor	HCMV inh	VACV Venus inh	VACV mCherry inh
CCOC(=O)C(C)Oc1cccc2c(=O)n(CC(=O)NCc3ccc(F)cc3)ccc12 (configuration not stated)	-3%	-3%	-65*	x	x
C#CCOCCOCCOCCNc1nc(N2CCN(C(=O)CCCCCCCCCCNC(=O)[C@H](CCCCN)n3cc(C[C@@H](C)CC)nn3)CC2)nc(N2CCN(C(=O)CCCCCCCCCCNC(=O)[C@H](CCCCN)n3cc(C[C@@H](C)CC)nn3)CC2)n1	40µM*	-11%[8.37 µM]	x	11µM*	u
Cc1ccccc1-c1cccc(CN2CCc3nnc(C(C)NC(=O)c4cccnc4)n3CC2)c1 (configuration not stated)	-5%	x	x	-11%	-19%
COc1cc(=O)n2c(c1C(=O)N(C)Cc1cscn1)CCN(C(=O)c1cccc(C)c1C)CC2	10%	x	x	-10%	i
COCCCNCCOc1ccc(C(C)(C)c2ccccc2)cc1	-17%	10µM*	-25	-19%	-23%
COc1cc(-c2nc(-c3ccccc3)c(-c3cc([N+](=O)[O-])ccc3C)[nH]2)cc(OC)c1OC	-25%	13µM*	-73*	u	x
CCn1nnc(-c2ccccc2NS(=O)(=O)c2ccc(C(=O)OC)cc2)n1	-21%	u	-29	-9%	-10%
CCOc1ccc(S(=O)(=O)Nc2cc3c(C(=O)OCc4ccccc4)c(C)oc3c3ccccc23)cc1	6%	x	-84*	-20%	-26%
Cc1ccc2c(C)c(C(=O)N3CCN(Cc4ccc5c(c4)OCO5)CC3)oc2c1C	8%	11µM*	0	-24%	-29%
Cc1ccc2nc(-c3cccc(NC(=O)c4cccc5c(Cl)cccc45)c3)oc2c1	38%	x	22	-18%	-22%
COC(=O)Nc1nc2ccccc2[nH]1	20%	16%	64	-17%	u
Cc1ccccc1CNC(=O)CCCn1c(=O)c2cccn2c2ccccc21	-16%	x	79	-15%	-14%
O=C(c1ccc(Cl)c(S(=O)(=O)NCc2ccco2)c1)N1CCN(c2ccccc2F)CC1	-27%	-45%	-31	u	-24%
CC(C)C(=O)NC(c1cccc([N+](=O)[O-])c1)c1ccc2cccnc2c1O (configuration not stated)	-11%	4µM*	-105*	4.5µM*	u
COc1cc(C(=O)NCc2ccc3c(c2)CCN3C(=O)c2ccncc2)cc(OC)c1OC	-5%	x	16	-15%	-2%
Cc1ccc2c(c1)N(CC(=O)NCc1ccccc1Br)C(=O)c1cccnc1O2	-5%	x	0	-18%	i
O=C(NCc1ccccc1Cl)O[C@H]1CC[C@@]23CCCN2C(=O)CCC[C@H]3[C@H]1Cc1ccccc1	x	x	-2	x	x
CC(C)CNC(=O)CSc1nnc(-c2cccc(S(=O)(=O)N3CCCCC3)c2)o1	8%	4%	2	u	u
O=[N+]([O-])c1cccn2cc(-c3ccc(Br)cc3)nc12	51%	u	-62*	-28%	u
Clc1ccccc1Nc1nc(-c2cccnc2)cs1	6%	u	-2	-10%	-22%
Cc1ccc(CCNC(=O)c2ccc(CSCc3ccc(C)cc3)o2)cc1	u	x	-27	-18%	i
CC(C)c1nc(SCC(=O)N2CCCc3ccccc32)c2c(=O)n(C)c(=O)n(C)c2n1	u	10µM*	-29	u	u
Cc1ccc2c(c1)sc1nc(-c3cc4ccccc4oc3=O)cn12	0.32µM*	x	-79*	0%	-2%
